DT40 TDP1 CPT – qHTS for Inhibitors of human tyrosyl-DNA phosphodiesterase 1 (TDP1): qHTS in cells in presence of CPT; AID 686979, 2013; chicken DT40 Tdp1-/-;hTDP1 cells + 20 nM CPT, ATP luminescence, 48 h; hit rate 12% among 420,000; Potency, µM (doses to about 46.2 µM), inactives show at the top dose activity change, negative = growth inhibition, usual class: inhibitors; note: potency is the fitted concentration of half-maximal effect; % is set by controls: 0 for no effect and ±100 for the full control effect; nearly all actives have a fitted effect of over 55% in size
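Chicken DT40 Tdp1-/- cells stably complemented with human TDP1 were seeded at 400 cells/well in medium containing 20 nM camptothecin, exposed to pin-transferred compounds, and grown at 37 °C for at least 48 hr. Viability was read as ATP luminescence.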
HepG2 viability – qHTS for Inhibitors of TGF-b: Cytotox Counterscreen. AID 588856, 2011. Potency, µM (titrated, usually from 46.1 µM), without a hit: at the top dose activity change, negative = cytotoxicity, usual class: cytotoxic. HepG2 CAGA-GFP viability, ATP luminescence, 18 h. hit rate 0.76% among 410,000; note: potency is the fitted concentration of half-maximal effect
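HepG2 CAGA-GFP cells (1000/well, DMEM with 1% FBS) received compound, then TGF-beta at 500 pg/mL final, and were incubated 18 hours at 37 degrees C. Viability was read by CellTiter-Glo luminescence. Media-only wells were set as complete cell-killing and DMSO as no toxicity.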
TDP1 inh – qHTS Assay for Inhibitors of Tyrosyl-DNA Phosphodiesterase (TDP1). Tyrosyl-DNA phosphodiesterase 1 (Homo sapiens), Q9NUW8. recombinant TDP1, AlphaScreen DNA substrate cleavage. Potency, µM (top dose mostly 130 µM), for inactives: at the top dose activity change, negative = inhibition, most hits filed as inhibitors. hit rate 0.28% among 350,000. AID 485290, 2010; note: potency is the fitted concentration of half-maximal effect; % is set by controls: 0 for no effect and ±100 for the full control effect; nearly all actives have a fitted effect of over 40% in size
Target sequence (Q9NUW8 whole entry, looked up): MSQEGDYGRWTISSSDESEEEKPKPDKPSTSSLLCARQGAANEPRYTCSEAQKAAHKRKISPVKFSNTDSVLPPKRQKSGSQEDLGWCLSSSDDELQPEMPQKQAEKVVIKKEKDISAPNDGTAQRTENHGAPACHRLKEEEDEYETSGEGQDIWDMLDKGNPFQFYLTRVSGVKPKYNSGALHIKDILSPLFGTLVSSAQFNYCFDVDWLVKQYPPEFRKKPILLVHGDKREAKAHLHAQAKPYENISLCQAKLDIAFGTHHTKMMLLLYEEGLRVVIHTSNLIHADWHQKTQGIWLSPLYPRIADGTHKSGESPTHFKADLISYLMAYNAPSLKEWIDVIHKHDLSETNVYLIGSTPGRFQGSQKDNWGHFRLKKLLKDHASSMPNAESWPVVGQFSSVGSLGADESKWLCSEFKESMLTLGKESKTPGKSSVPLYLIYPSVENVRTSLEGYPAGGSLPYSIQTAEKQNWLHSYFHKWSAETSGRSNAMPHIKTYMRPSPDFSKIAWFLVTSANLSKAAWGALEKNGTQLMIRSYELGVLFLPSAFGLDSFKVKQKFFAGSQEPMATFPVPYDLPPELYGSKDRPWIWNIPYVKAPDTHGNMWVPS
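E. coli-derived human Tdp1, 1 nM final. Cpd preinc 15 min RT; substrate 15 nM final, 5 min RT; AS bead mix 10 ug/ml final, 10 min RT. Signal loss = tyrosine-FITC cleavage. No-enzyme wells = max signal.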
IL-1B inflam inh – qHTS for Inhibitors of Inflammasome Signaling: IL-1-beta AlphaLISA Primary Screen | activity change, % at 57.5 µM | hit rate 4.7% among 360,000 | THP-1 LPS/ATP IL-1B secretion, AlphaLISA, 16 h; active compounds read low; in the data active = activity change below about -50%; inconclusive = mostly about -30% to -49%; note: % is set by controls: 0 for no effect and ±100 for the full control effect
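THP-1 cells pretreated 1 hr with compounds (up to 57.5 uM final), then stimulated with LPS (250 ng/mL final) plus ATP (1.25 mM final); secreted IL-1B measured by AlphaLISA after 16 hr, decreased signal indicating inhibition.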
TGFb inhibitor – qHTS for Inhibitors of TGF-b | HepG2 CAGA-GFP TGF-b/SMAD3 reporter, GFP fluorescence, 18 h; TGF-beta stimulated, 500 pg/mL final | Potency, µM (titrated, usually from 46.1 µM), for the others: top-dose activity, negative = inhibition, usual class: inhibitors | hit rate 1.2% among 410,000; note: potency is the fitted concentration of half-maximal effect; % is set by controls: 0 for no effect and ±100 for the full control effect; nearly all actives have a fitted effect of over 65% in size
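Smad-responsive CAGA-GFP expression was quantified in HEPG2 cells exposed to compounds and 500 pg/mL final TGF-beta for 18 h at 37 degrees C; unstimulated wells defined full inhibition.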
TDP1 cell noCPT – qHTS for Inhibitors of human tyrosyl-DNA phosphodiesterase 1 (TDP1): qHTS in cells in absence of CPT; DT40 Tdp1-/- hTDP1 cells, no CPT, ATP luminescence, 48 h; Potency, µM (top dose mostly 46.2 µM), for the others: at the highest dose activity change, negative = growth inhibition, usual class: inhibitors; hit rate 15% among 420,000; AID 686978, 2013; note: potency is the fitted concentration of half-maximal effect; % is set by controls: 0 for no effect and ±100 for the full control effect; nearly all actives have a fitted effect of over 55% in size
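Growth of hTDP1-complemented DT40 Tdp1-knockout cells is measured by ATP luminescence after at least 48 hr compound exposure at 37 °C, with DMSO substituting for the 20 nM CPT used in the parallel screen.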
* hit, by the source's call; ? = inconclusive; nt = no result shown; [ ] = another dose, or the depositor's remark. Only some compounds are listed: those with a hit (about 18% of all), similar ones and a draw of the others. Unless noted, calls come from the whole dose curve; as a rule, active = well fitted curve in the direction sought with a large enough effect; inconclusive = small, poorly fitted or top-dose-only effect, or another doubt; inactive = no such curve, though single readings can be large; an effect the other way counts as inactive or inconclusive.

SMILES	DT40 TDP1 CPT	HepG2 viability	TDP1 inh	IL-1B inflam inh	TGFb inhibitor	TDP1 cell noCPT
CCn1c2ccccc2c2cc(NC(=O)c3cccc([N+](=O)[O-])c3C)ccc21	?	-10.9%	1.8%	-8.5	23.8%	14.6µM*
O=C(N/N=C/c1cccc2ccccc12)c1cccs1	25.9µM*	-14.5%	nt	50.5	-20.0%	?
CC(=O)Nc1ccc(NCC(=O)c2ccccc2)cc1	?	7.9%	-1.7%	69.2	5.0%	?
Cc1csc(-c2nc3ccccc3n2C(C(=O)NC(C)(C)C)c2ccccc2)c1 (stereo not given)	?	nt	nt	0.0	nt	29.1µM*
CCOc1ccc(/C=C/c2ccc3ccccc3[n+]2C)cc1OCC	3.98µM*	-3.8%	nt	nt	-0.4%	2µM*
COc1ccc(C2c3c(N)nc(CCCc4ccccc4)nc3Oc3ccc4ccccc4c32)cc1OC (stereo not given)	nt	nt	1.4%	nt	nt	nt
CCCOC(=O)c1ccc(NC(=O)/C=C/c2cccs2)cc1	?	-13.6%	5.3%	-11.1	-7.4%	18.4µM*
COc1ccc(C(=O)NCCN2Cc3ccccc3OC(c3ccsc3)C2)c(OC)n1 (stereo not given)	-13.1%[9.04 µM]	nt	nt	nt	nt	-16.0%
O=S(=O)(NCCc1csc2nc(-c3ccccc3)nn12)c1ccc(Oc2ccccc2)cc1	?	-15.2%	2.6%	nt	-25.0%	?
O=C(C(Sc1ccccc1)c1ccccc1)N1CCN(c2ccccc2)CC1 (stereo not given)	?	14.6%	-1.1%	?	-27.3%	?
O=C(NCC(c1ccco1)S(=O)(=O)c1ccc(Cl)cc1)c1ccc(C(F)(F)F)cc1 (stereo not given)	9.2µM*	-16.5%	-7.8%	nt	15.8µM*	11.6µM*
O=C(Nc1ccc(N2CCOCC2)cc1)c1ccc(Cl)c(S(=O)(=O)N2CCCC2)c1	?	-60.6%	1.8%	35.1	?	20.6µM*
CCOC(=O)c1noc2ncn(CC(=O)Nc3ccc(C)c(F)c3)c(=O)c12	nt	-0.9%	3.0%	nt	38.6%	nt
CC(C)N(CCCNC(=O)c1nn(C)c2c1CS(=O)(=O)c1ccccc1-2)Cc1ccccc1	16.4µM*	-16.7%	0.9%	4.0	-0.4%	-3.4%
O=C(COc1ccccc1)Nc1cc(C(F)(F)F)ccc1N1CCCC1	?	-2.4%	-1.0%	-0.7	?	?
CCOc1ccc(NC(=O)c2ccc(NC(=S)NC3CC3)cc2)cc1	-7.8%	2.0%	2.7%	-0.5	-13.3%	-9.3%
CC1CCN(CCCOc2ccc(Cl)cc2Br)CC1	?	-5.2%	-4.9%	5.6	-4.8%	?
O=C(NC1CCCCC1)c1cc(S(=O)(=O)N2CCOCC2)ccc1Cl	-22.7%	-7.5%	5.8%	-12.6	-0.9%	-8.9%
COc1cc(/C=C/c2sc3ccccc3[n+]2CCCS(=O)(=O)[O-])ccc1O	?	-19.6%	1.2%	1.9	?	?
O=C(Cc1ccc(NS(=O)(=O)c2cccc(C(F)(F)F)c2)cc1)NCCN1CCOCC1	-11.3%	0.5%	2.7%	14.6	9.6%	-31.3%
COC(=O)C1Cc2ccccc2CN1S(=O)(=O)c1ccc(F)cc1 (stereo not given)	9.6%	1.4%	nt	16.3	0.4%	6.0%
Cn1c(=O)c2c(-c3ccccc3)n(-c3cccc(O)c3)cc2n(C)c1=O	18.4µM*	-1.9%	nt	-12.9	-14.2%	9.2µM*
C=CCn1c(SCc2nc3cc(C(F)(F)F)ccc3c(=O)[nH]2)nc2sc(CC)cc2c1=O	?	-2.8%	nt	11.8	12.5%	?
c1ccc(NC2=NCCN2CCCC2CCCC2)cc1	?	-16.9%	-2.2%	-25.0	1.3%	?
COc1ccc(C=O)cc1Oc1nc(Cl)ncc1F	?	2.1%	-3.6%	-0.2	0.0%	?
SMILES	DT40 TDP1 CPT	HepG2 viability	TDP1 inh	IL-1B inflam inh	TGFb inhibitor	TDP1 cell noCPT
O=C(Nc1ccc(Cl)c([N+](=O)[O-])c1)C(Sc1ccccc1)c1ccccc1 (stereo not given)	?	-51.9%	0.0%	-83.3*	?	?
COc1cccc(CN2CCC(N(CCc3ccccc3)Cc3ccccc3)CC2)c1OC	?	-31.2%	-3.4%	-61.7*	?	29.1µM*
O=C(NCC(=O)N1CCN(c2ccc(C(F)(F)F)cn2)CC1)c1ccc(Br)o1	20.6µM*	-20.7%	0.6%	9.1	-22.2%	6.51µM*
CN(C)CC(=O)Nc1ccc2cn[nH]c2c1	11.5%	15.4%	nt	5.6	2.7%	1.1%
COn1c(-c2ccccc2)nc2c1CCc1nonc1-2	-8.2%	-24.7%	-2.5%	-26.6	5.9%	-13.9%
O=C(NCCC1CCCCN1S(=O)(=O)c1cccs1)C(=O)Nc1cccc(F)c1 (stereo not given)	23.1µM*	8.3%	-4.0%	7.7	?	14.6µM*
COc1ccc(CCC(=O)Nc2ccc(Cl)c(S(=O)(=O)N3CCCC3)c2)cc1	20.6µM*	-21.1%	5.6%	-15.0	?	?
COc1cc(CNC(=O)C2CCCCN2S(=O)(=O)c2ccc(F)cc2)cc(OC)c1OC (stereo not given)	?	-8.4%	0.0%	nt	-22.0%	11.6µM*
Cc1ccc(C)c(Cn2c(O)c(N=NC(=S)Nc3ccccc3F)c3ccccc32)c1	5.17µM*	-6.3%	6.9%	-8.4	-5.8%	2.91µM*
COc1ccc(-c2nc3cc(NC(=O)c4cc5ccccc5o4)ccc3o2)cc1	?	-5.1%	4.0%[12.3 µM]	nt	1.3%	16.4µM*
CCOC(=O)c1sc(NC(=O)c2ccccc2OCC)nc1C	20.6µM*	-25.6%	-2.6%	17.9	24.8%	?
CCOC(=O)c1ccc(NC(=O)CCn2ccc(C)n2)cc1	3.0%	2.9%	3.2%	nt	20.1%	-20.6%
CC1Cc2cc(S(=O)(=O)N3CCN(c4ccccc4F)CC3)ccc2N1C(=O)C1CC1 (stereo not given)	?	2.9%	3.8%	-29.4	0.9%	23.1µM*
O=C(Nc1ccc(Cl)c([N+](=O)[O-])c1)c1ccco1	-3.4%	-10.1%	3.2%	26.7	-11.7%	?
